High-throughput results: PubChem, National Center for Advancing Translational Sciences (NCATS)
Cruzain inh Det: qHTS Assay for Promiscuous and Specific Inhibitors of Cruzain (with detergent). Cruzipain (Trypanosoma cruzi), P25779. 200,000 tested, 0.43% active. purified cruzain, Z-FR-AMC fluorescence, 0.01% Triton. Potency, µM, actives largely listed as inhibitors. AID 1478, 2009; further: nearly all actives have a fitted effect of over 40% in size
Target sequence (P25779 123-467 limits assumed): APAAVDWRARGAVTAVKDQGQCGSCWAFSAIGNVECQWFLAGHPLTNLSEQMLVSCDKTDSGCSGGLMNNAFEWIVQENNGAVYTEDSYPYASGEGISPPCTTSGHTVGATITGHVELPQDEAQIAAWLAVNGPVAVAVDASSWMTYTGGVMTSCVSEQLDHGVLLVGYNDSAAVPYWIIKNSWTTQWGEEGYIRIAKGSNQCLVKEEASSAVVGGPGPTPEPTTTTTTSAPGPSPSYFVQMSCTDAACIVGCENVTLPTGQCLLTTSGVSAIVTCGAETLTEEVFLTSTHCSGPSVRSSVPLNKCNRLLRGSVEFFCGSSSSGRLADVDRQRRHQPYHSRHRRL
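Cysteine protease activity tested under reducing, mildly acidic conditions (100 mM sodium acetate pH 5.5, 5 mM DTT) plus 0.01% Triton X-100. Cruzain 1.5 nM; substrate Z-FR-AMC 2 uM; 15 min compound preincubation at room temperature.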
Cruzain inh noDet: qHTS Assay for Promiscuous and Specific Inhibitors of Cruzain (without detergent); AID 1476, 2009; purified cruzain, Z-FR-AMC fluorescence, no detergent; Potency, µM, most hits filed as inhibitors; Cruzipain (Trypanosoma cruzi), P25779; 200,000 tested, 2.3% active; further: nearly all actives have a fitted effect of over 40% in size
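Purified cruzain at 1.5 nM, pre-incubated 15 min with compound at room temperature in 100 mM sodium acetate pH 5.5, 5 mM DTT, 0.00005% Triton X-100. Reaction started with 2 uM Z-FR-AMC; AMC fluorescence increase over 60 s gives rate.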
A number is an active result; . = inactive; ? = inconclusive; ! = a repeat was not active. Compounds with a hit are over-represented: about 2.5% of the library has one in this group of screens. The call rests on the fitted dose curve; in most records, active means well fitted curve in the direction sought with a large enough effect; inconclusive means small, poorly fitted or top-dose-only effect, or another doubt; inactive means no such curve, though single readings can be large; an effect the other way counts as inactive or inconclusive.

SMILES	Cruzain inh Det	Cruzain inh noDet
Cc1ccnc(SCC(=O)Nc2oc(-c3ccccc3)c(-c3ccccc3)c2C#N)n1	.	?
c1ccc2c(N3CCNCC3)nc(-c3ccc4c(c3)OCO4)nc2c1	.	.
CCCCc1ccc(-c2c(C#N)c(N)nc3c2CCCC3)s1	.	25.1µM
Fc1ccccc1-c1nc(N2CCN(c3cccc(Cl)c3)CC2)c2ccccc2n1	.	?
CCN(CC)C(=O)c1sc(NC(=O)C2c3ccccc3Oc3ccccc32)c(C(=O)OC(C)C)c1C	.	.
O=C(CSc1nnc(-c2c[nH]c3ccccc23)o1)N(Cc1ccccc1)c1ccc(F)cc1	.	13µM
COc1ccc([C@H]2[C@H](C(=O)C(C)(C)C)N3N=Cc4ccccc4C3C23C(=O)OC(C)(C)OC3=O)cc1 (stereo not given in full)	.	.
CCOC(=O)c1c(-c2ccccc2)csc1NC(=O)c1cc(=O)c2ccc(C)cc2o1	.	.
Cc1ccc2nc(-c3ccc(NC(=O)CCN4C(=O)c5ccccc5C4=O)cc3)sc2c1	.	?
CN1CCN(C2=C(Cl)C(=O)N(c3ccc(Cl)cc3)C2=O)CC1	?	25.1µM
CCOc1ccc(-c2cccc(NS(=O)(=O)c3ccc(Cl)s3)c2)nn1	.	.
Cc1ccc(/C=N/N2CCN(Cc3cccc4ccccc34)CC2)s1	.	10µM
COc1ccc(NC(=O)c2csnn2)cc1Cl	.	.
Cc1ccc(N2CCN(C(=O)c3cnn(-c4ccc(F)cc4F)c3C3CCN(C(=O)OC(C)(C)C)CC3)CC2)c(C)c1	.	?
COc1ccccc1N1CCN(C(=O)Nc2ccc([N+](=O)[O-])cc2)CC1	.	.
Cc1ccc(S(=O)(=O)N(C)c2ccc(OCC(=O)Nc3nc4c(ccc5ccccc54)s3)cc2)cc1	.	4µM
O=C(NC(=O)c1cccc(F)c1)Nc1ccc(-c2cc(C(F)(F)F)nn2-c2ccccc2)cc1	.	.
CC(C)NC(=O)[C@@H]1C[C@H]1[C@@H](NC(=O)OCc1ccccc1)c1ccccc1	.	.
COc1ccccc1-c1noc(CSc2nnc(Cc3ccccc3)n2-c2ccc(C)c(C)c2)n1	.	.
CCCn1c(=O)sc2cc(NC(=O)c3ccccc3OCC)ccc21	.	.
Cc1ccc(/C=C/c2onc(C)c2S(=O)(=O)N2CCC(C(=O)N3CCN(c4cc(C)ccc4C)CC3)CC2)cc1	.	.
CCc1nn(CCCC(=O)N2CCN(c3cccc(OC)c3)CC2)c(=O)c2cc3occc3n12	.	.
COc1ccc(-c2csc(NC(=O)c3ccc(S(=O)(=O)N4CCc5ccccc5C4)cc3)n2)cc1	.	5.01µM
Cn1ncc(Br)c1C(=O)N/N=C/c1cccc(OC2CSC2)c1	.	.
Cc1ccc2nc(N3CCN(c4cccc(C)c4C)CC3)c3nnnn3c2c1	.	3.98µM!
SMILES	Cruzain inh Det	Cruzain inh noDet
Cc1cc(Cl)ccc1OCC(=O)O	.	.
Cc1ccc(NC(=O)Cc2nnc(SCC(=O)c3ccc(Br)cc3)n2C)cc1Cl	.	12.6µM
CCOC(=O)c1c(-c2ccccc2)csc1NC(=O)c1cc2ccccc2oc1=O	.	16µM
COc1cccc(NC(=O)CSc2nnc(COc3ccc(Cl)cc3)o2)c1	.	?
Cc1nc2nc(NC(=O)c3ccc(C(C)(C)C)cc3)[nH]n2c(=O)c1Cl	.	.
CS(=O)(=O)N1CCc2cc(-c3csc(NC(=O)C(c4ccccc4)c4ccccc4)n3)ccc21	.	7.9µM
CCOC(=O)c1c(NC(=O)CS(=O)(=O)c2ccc(Cl)cc2)sc2c1CCCC2	.	.
Cc1ccc(-c2nnc(SCc3ccccc3C#N)o2)cc1	.	.
Cc1ccc(CNC(=O)/C=C/c2ccccc2Cl)cc1	.	.
Cc1cc(C(=O)COC(=O)c2cc(Cl)ccc2N)c(C)n1Cc1ccco1	.	25µM
COC(=O)c1c(NC(=O)C2c3ccccc3Oc3ccccc32)sc2c1CCC(C)C2 (stereo not given)	.	.
COc1cccc(CNC(=O)CN2C(=O)N(c3cc(C)ccc3C)S(=O)(=O)c3ccccc32)c1OC	.	?
Cc1cccc(C2N3CC4(C(C)C)CN2CC(C(C)C)(C3)C4=O)c1 (stereo not given)	.	.
Nc1c(C(=O)c2ccc3c(c2)OCO3)sc(Nc2ccccc2F)c1S(=O)(=O)c1ccccc1	.	?
O=C(NCc1ccco1)c1ccc2c(c1)N(Cc1ccc(Cl)cc1)C(=O)c1ccccc1S2	.	?
CCOC(=O)C1=C(N)n2c(s/c(=C\c3ccco3)c2=O)=C(C(=O)OC(C)C)C1c1ccco1 (stereo not given)	.	10µM
O=C(Nc1ccc(-c2cc(C(F)(F)F)nn2-c2ccccc2)cc1)c1cccc(F)c1	.	20µM
CCCCN(c1ccccc1)S(=O)(=O)c1cc2c3c(c1)C(C)C(=O)N3CCC2 (stereo not given)	.	?
Cc1nn(-c2nc3ccccc3s2)c(N)c1Sc1ccc(F)cc1	.	13µM
Cc1ccc(Cn2cc3c(n2)-c2c(oc(C(=O)Nc4ccc(F)cc4F)c2C)CC3)cc1	.	.
O=C(Nc1nnc(C2CC2)o1)c1ccc(S(=O)(=O)N2CCCc3ccccc32)cc1	.	.
Cc1sc2c(c1C)c(=O)n(CCc1ccccc1)c(=O)n2Cc1cccc(F)c1	.	.
O=C(Nc1ncc(Cc2ccccc2Cl)s1)c1ccc2c(c1)CC(c1ccccc1)OC2=O (stereo not given)	.	32µM
